Out of some 1,200 compounds screened, about 870 (72%) were called active. Another 3% or so got no clear call; they are omitted.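 Rule for the calls: active = every test run fits a falling curve whose half-maximal concentration is at most twice the top valid dose; inconclusive = runs disagree, or flat 30 to 70% inhibition, or poor fit; inactive = every run inactive: flat, rising or weaker potency.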 So high a share suggests a set chosen from earlier hits. Only a sample is shown. Entries with a potency or affinity are not part of this list.
Assay: blockers of HIV-1 ZM109 envelope-driven cell-cell fusion – HeLa effector, CEM target cells, luciferase, cherry-pick, dose response (AID 652058);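 note: 0% = neutral control wells and -100% = maraviroc 300 nM wells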
Conditions: HeLa Env/CEM cell fusion, 16-24 h; series mostly up to 35 µM; activity change, negative = inhibition: at the top concentration

Activity change, negative = inhibition, inactive:
CN(C(=O)c1cccc(NC(=O)Cc2cccc(NC(=O)C3CCCN(C(=O)C4CCC4)C3)c2)c1)C1CCC1 (stereo unspecified) -13.5%, CCCn1c(=S)[nH]c2cc(C(=O)N3CCCC(C(=O)OCC)C3)ccc2c1=O (stereo unspecified) -20.2%, COc1ccc(S(=O)(=O)N2CCCCC2)cc1NC(=O)CN(Cc1ccco1)Cc1ccco1 -3.11%, O=C(COC(=O)c1ncc(Cl)c(Cl)c1Cl)NCc1cccs1 -0.439%, CCc1cc2c(NCc3ccco3)ncnc2s1 -21.6%, COc1ccc(-c2cc(=O)oc3c(C)c(O)ccc23)cc1 -27.8%, COc1cccc(S(=O)(=O)N(C)C[C@H]2Oc3cc(C#CCC(C)C)ccc3S(=O)(=O)N([C@H](C)CO)C[C@H]2C)c1 -3.45%, COc1cccc(S(=O)(=O)N(C)C[C@@H]2Oc3cc(C#CCC(C)C)ccc3S(=O)(=O)N([C@H](C)CO)C[C@@H]2C)c1 -39.7%, COc1ccc(OC)c(-c2cc(C(=O)Nc3c(C)nn(Cc4ccc(Cl)cc4)c3C)no2)c1 14.8%, CC(Cl)=CCn1c(NCCc2ccccc2)nc2c1c(=O)n(C)c(=O)n2C -36.6% [at 16 µM], C[C@@H]1CN([C@@H](C)CO)C(=O)c2cc(NC(=O)c3ccncc3)ccc2O[C@@H]1CN(C)Cc1ccncc1 10.1%, C[C@@H]1CN([C@@H](C)CO)C(=O)c2cc(NC(=O)c3ccncc3)ccc2O[C@H]1CN(C)Cc1ccncc1 5.72%, CCCCNC(=O)C[C@H]1C[C@@]2(C(=O)OC)C(=C[C@H](C(C)(C)C)O[C@@H]2C)N(Cc2ccc3c(c2)OCO3)C1=O -40%, COCCn1c(=S)[nH]c2cc(C(=O)N3CCN(Cc4ccc5c(c4)OCO5)CC3)ccc2c1=O 5.41%, CC(C)OCCCn1c(=S)[nH]c2ccc(N3CCOCC3)cc2c1=O -35.9%, O=S(=O)(c1ccccc1Cl)N1CCCC1c1nc(-c2ccc(Cl)cc2)no1 (stereo unspecified) -56.4%, CCS(=O)(=O)N[C@H]1CC[C@@H](CC(=O)NCc2ccc(Cl)cc2)O[C@@H]1CO 50.7%, O=C(C[C@@H]1C=C[C@@H](NC(=O)Nc2ccc3c(c2)OCO3)[C@H](CO)O1)NCc1ccc(F)cc1 -30.8%, Nc1c(S(=O)(=O)c2ccccc2)cnc2c(-c3ccc(F)cc3)cnn12 133%, COc1ccc(OC)c(NC(=O)COc2ccc3c(c2)CCC3)c1 0.146%, COc1ccc(S(=O)(=O)NNC(=O)C2Cc3c(ccc4ccccc34)O2)cc1 (stereo unspecified) -56.4%, COc1ccc(CCNC(=O)COC(=O)c2cccn2C)cc1 -31.2%, COc1ccc(CCCC(=O)NCCc2ccccc2)c(C)c1 33%, Cc1[nH]nc2c1C1(C(=O)N(Cc3ccc(Cl)cc3)c3ccccc31)C(C#N)=C(N)O2 (stereo unspecified) -29.2%, Cc1ccccc1OCCCCn1cnc2ccccc21 23.8% [at 16 µM], Cc1ccc(C(=O)NCc2ccccn2)cc1S(=O)(=O)N1CCCCC1 -1.12%, O=C(Nc1ccncc1)c1ccc(Cl)c(S(=O)(=O)N2CCc3ccccc32)c1 36.8% [at 16 µM], COc1cccc(/C=N/NC(=O)CC2C(=O)NN=C2C)c1O (stereo unspecified) 14.3%, O=C(C[C@@H]1CC[C@@H](NC(=O)c2ccncc2)[C@H](CO)O1)NCCc1ccncc1 83%, CN(C)CC(=O)Nc1ccc2c(c1)[C@H]1C[C@H](CC(=O)NCc3cccc(F)c3)O[C@@H](CO)[C@H]1O2 113%, CC(C)n1c(NCCc2ccccc2)nc2c1c(=O)n(C)c(=O)n2C -21.3%, CCCCn1c(CN(C)Cc2ccccc2)nc2c1c(=O)n(C)c(=O)n2C 78.3%, CC1CN(S(=O)(=O)c2cc(C(=O)NCCC3=CCCCC3)ccc2Cl)CC(C)O1 (stereo unspecified) -20.5% [at 16 µM], Cc1cc(C)c(CN2CCN(C(=O)Cn3ccc(NC(=O)OCc4ccccc4)nc3=O)CC2)c(C)c1 16.7%, CC(c1nc2ccccc2c(=O)[nH]1)N(C)CCOc1ccc(Cl)cc1 (stereo unspecified) -27%, CNC[C@@H]1Oc2ccc(NS(C)(=O)=O)cc2CC(=O)N([C@H](C)CO)C[C@H]1C 26.6%, COCC(=O)N(C)C[C@H]1Oc2ncc(Br)cc2C(=O)N([C@H](C)CO)C[C@H]1C -6%, C[C@H]1CN([C@@H](C)CO)C(=O)c2cccc(NC(=O)Nc3ccc(C(F)(F)F)cc3)c2O[C@H]1CN(C)S(=O)(=O)c1ccccc1 108%, O=C(c1cc(COc2cccc(C(F)(F)F)c2)on1)N1CCC(c2ccncc2)CC1 -30.2%, Clc1ccc(-c2noc(CSc3nnc(-c4ccncc4)n3-c3ccccc3)n2)cc1 4.75%, CC1=C(C(=O)OCc2ccc3c(c2)OCO3)C(c2ccc(F)cc2)NC(=O)N1 (stereo unspecified) 103%, Cc1nn(C)c(Cl)c1NC(=O)OCc1ccc(Cl)cc1Cl -7.87%, Cc1nn(C)cc1NC(=O)C[C@H]1CC[C@@H]2[C@@H](COc3ccc(NC(=O)C4CCC4)cc3C(=O)N2C)O1 37.5%, CCNC(=O)C[C@@H]1CC[C@@H]2[C@@H](COc3ccc(NC(=O)Cc4cccs4)cc3C(=O)N2C)O1 -19.1%, CCNC(=O)Nc1ccc2c(c1)C(=O)N(C)[C@@H]1CC[C@@H](CC(=O)NCC3CCCCC3)O[C@@H]1CO2 15.7%, CCNC(=O)C[C@H]1CC[C@@H]2[C@@H](COc3ccc(NC(=O)Cc4cccs4)cc3C(=O)N2C)O1 58.5%, CN(C)CCCNC(=O)[C@H]1[C@H](CO)[C@H]2Cn3c(ccc(C4=CCCC4)c3=O)[C@H]2N1CCC(F)(F)F 15.1%, CNC[C@H]1Oc2c(NC(=O)Nc3ccc4c(c3)OCO4)cccc2C(=O)N([C@H](C)CO)C[C@@H]1C 38.3%, C[C@H](CO)N1C[C@H](C)[C@H](CN(C)Cc2ccccc2)Oc2c(NC(=O)Nc3ccc4c(c3)OCO4)cccc2C1=O 203%, C#CCn1c(=O)c2c(ncn2C)n(C)c1=O -4.65%, COc1cccc(CNC(=O)C[C@@H]2C=C[C@H](NC(=O)C3CCC3)[C@H](CO)O2)c1 110%, Cc1ccc(-c2ccc3c(c2)O[C@H](CN(C)Cc2cccnc2)[C@@H](C)CN([C@H](C)CO)S3(=O)=O)cc1 -40.8%, Cc1ccc(-c2ccc3c(c2)O[C@@H](CN(C)Cc2cccnc2)[C@H](C)CN([C@H](C)CO)S3(=O)=O)cc1 -45.1%, N#Cc1ccc(CN2CCN(C(=O)CNC(=O)Cc3cccc4ccccc34)CC2)cc1 -37.4%, Cc1cc(C)c(CN2CCN(C(=O)Cn3cnc4c(NCc5ccccc5)ncnc43)CC2)c(C)c1 -15.2%, CSc1ncccc1C(=O)OCC(=O)Nc1ccc(C)c(S(=O)(=O)N2CCOCC2)c1 20.5%, O=C(OCCOc1cccc(Cl)c1)c1cc(S(=O)(=O)N2CCCCC2)ccc1N1CCOCC1 -9.55%, Nc1ccc(S(=O)(=O)c2ccc(N3CCOCC3)c(N)c2)cc1 -15.2%, C[C@H]1NC(=O)[C@@]2(C)[C@H](c3ccccc3)[C@H]3COc4ccccc4[C@@H]3N2C1=O 148%, COc1cc2c(cc1OC)C(=O)N1[C@H]3c4cc(Cl)ccc4OC[C@@H]3[C@H](c3ccccc3)[C@]1(C)C(=O)N2 -15.7%, COc1ccc(-c2nn(C)c(=O)c3ccccc23)cc1NC(=O)COc1ccccc1 33.2% [at 16 µM], COc1ccc(OCC(=O)Nc2cc(-c3nn(C)c(=O)c4ccccc34)ccc2OC)cc1 32.8%, Cc1ccc(-c2ccc3c(c2)O[C@@H](CN(C)C(=O)C2CCCCC2)[C@H](C)CN([C@H](C)CO)S3(=O)=O)cc1 -97.7%, Cc1ccc(-c2ccc3c(c2)O[C@H](CN(C)Cc2ccncc2)[C@@H](C)CN([C@@H](C)CO)S3(=O)=O)cc1 30.1% [at 16 µM], Cc1ccc(-c2ccc3c(c2)O[C@@H](CN(C)Cc2ccncc2)[C@H](C)CN([C@H](C)CO)S3(=O)=O)cc1 -87.2%, C[C@H](CO)N1C[C@H](C)[C@H](CN(C)Cc2ccccc2F)Oc2cc(C3=CCCC3)ccc2S1(=O)=O -114%, Cc1ccccc1S(=O)(=O)NC(=O)C1(C)CCN1C(=O)CCc1ccc(Cl)cc1Cl (stereo unspecified) 33.3%, O=C(c1cccc(S(=O)(=O)N2CCN(c3ccccc3)CC2)c1)N1CCCC(C(F)(F)F)C1 (stereo unspecified) -4.76%, N#Cc1ccc(CSc2nnc(COc3ccccc3)n2-c2ccccc2)cc1 -17.7%, COC(=O)[C@@]1(Cc2ccc(F)cc2)[C@H]2c3cc(C(=O)N(C)C)n(CCO)c3C[C@H]2CN1C(=O)c1ccccc1 101%, CC(NC(=O)c1ccccc1NC(=O)CN1CCc2ccccc2C1)c1ccccc1 (stereo unspecified) -37%, Cc1ccc(-n2nnnc2SCn2nnc3ccccc3c2=O)c(C)c1 40.8%, Cc1cccc(N2CCN(C(=O)CCCSc3nc4ccccc4[nH]3)CC2)c1C -31.6%, O=C(NCc1cccnc1)c1c[nH]c2cc3c(cc2c1=O)OCCO3 107%, N#C[C@H]1[C@@H](c2ccccc2/C=C/c2ccccc2)[C@@H](CO)N1S(=O)(=O)c1cccc(F)c1 21.6%, Cc1ccc(CSCCNC(=O)c2ccc(Cl)c(S(=O)(=O)N3CCOCC3)c2)cc1 -30.2%, Cc1nc2sc(C(c3ccco3)N3CCC(Cc4ccccc4)CC3)c(O)n2n1 (stereo unspecified) 66.1%, C[C@H]1CN([C@@H](C)CO)C(=O)Cc2cc(N(C)C)ccc2O[C@H]1CN(C)CC1CC1 35%, COCCCNC(=O)c1sc2ncnc(N3CCc4ccccc4C3)c2c1C 67.1%, CC(C)(C)OC(=O)N1CCc2onc(-c3ccc(Br)cc3)c2C1=O 40.4%, COc1ccc(Nc2ncc(C(=O)N3CCN(c4ccc(F)cc4)CC3)c3ccccc23)cc1 -34.6%, c1coc(CNc2c3c(nc4ccccc24)CCC3)c1 -23.4%, Cc1ccc(NS(=O)(=O)c2cc(C(=O)N(C)C3CCN(C)CC3)ccc2Cl)cc1Cl 13.3%, Cc1cc(Cl)c(S(=O)(=O)N2CCCC2)cc1OCC(=O)NC1CCCCC1 -16.4%, C=CCOc1c(Br)cc(CNc2ccc(NC(=O)C(C)C)c(OC)c2)cc1OC 378% [at 16 µM], Cc1noc(C)c1NC(=O)N(C)C[C@H]1OCCCC[C@H](C)Oc2ccc(NC(=O)c3ccccc3)cc2C(=O)N([C@H](C)CO)C[C@@H]1C 213%
